# Values joined by “and” are separate entries in the source; they are usually repeats but may differ in a detail not shown here. Equal values may be shown once. Records with an inconclusive call do not appear. Active and inactive are the calls of the source. Unless noted, the call rests on the fitted dose curve; in most records, active means well fitted curve in the direction sought with a large enough effect; inconclusive means small, poorly fitted or top-dose-only effect, or another doubt; inactive means no such curve, though single readings can be large; an effect the other way counts as inactive or inconclusive.
# Legend:
# [1] = biological target: Cytochrome P450 2C9 (Homo sapiens) (UniProt P11712); assay: Cytochrome P450 family 2 subfamily C member 9 (CYP2C9) small molecule antagonists: luciferase biochemical (cell-free) qHTS assay (AID 1645842; active means well fitted curve in the direction sought with a large enough effect in the repeat runs; an effect the other way counts as inactive or inconclusive; further: nearly all actives have a fitted effect of over 55% in size); details: P450-Glo CYP2C9 enzyme assay, luciferin luminescence; series mostly up to 57.4 µM
# Outline: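 P450-Glo CYP2C9 system: proluciferin substrate with enzyme in mix containing 0.4% BSA, 10 min at room temperature, then NADPH regeneration solution added and incubated 1 h at 37C. Detection reagent stopped reaction; luminescence read after 20 min as RLU.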
# [2] = Primary qHTS for inhibitors of nuclear receptor binding SET domain protein 2 (NSD2) in an isogenic RCH-ACV NSD2 p.E1099K mutant (9B) (AID 1645876); details: RCH-ACV NSD2 E1099K (9B) viability, CellTiter-Glo, 72 h; series mostly up to 44.9 µM; further: nearly all actives have a fitted effect of over 70% in size
# [3] = Primary qHTS for inhibitors of nuclear receptor binding SET domain protein 2 (NSD2) in an RCH-ACV wild type WT cells (2C) (AID 1645877); details: RCH-ACV (leukaemia line) NSD2 WT (2C) viability, CellTiter-Glo, 72 h; series mostly up to 44.9 µM; further: nearly all actives have a fitted effect of over 70% in size
# Potency means the concentration at half of the fitted maximal effect.
# Chain of Cytochrome P450 2C9 (Homo sapiens) (P11712 whole entry, looked up): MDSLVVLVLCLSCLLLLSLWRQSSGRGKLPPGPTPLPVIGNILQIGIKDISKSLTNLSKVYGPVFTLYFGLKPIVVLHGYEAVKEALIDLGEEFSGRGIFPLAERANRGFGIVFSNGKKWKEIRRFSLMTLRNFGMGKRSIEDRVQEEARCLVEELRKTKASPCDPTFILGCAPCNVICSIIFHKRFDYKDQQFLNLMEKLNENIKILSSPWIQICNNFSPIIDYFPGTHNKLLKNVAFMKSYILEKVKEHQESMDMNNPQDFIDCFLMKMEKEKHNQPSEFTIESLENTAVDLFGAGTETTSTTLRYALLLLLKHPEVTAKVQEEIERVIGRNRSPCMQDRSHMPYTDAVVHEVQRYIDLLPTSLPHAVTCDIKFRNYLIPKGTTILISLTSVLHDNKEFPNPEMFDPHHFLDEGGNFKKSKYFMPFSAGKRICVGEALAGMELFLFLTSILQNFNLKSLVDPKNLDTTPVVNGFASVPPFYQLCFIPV
Compound,Potency [1],Potency [2],Potency [3]
CCOC(=O)C1(CCOc2ccccc2)CCN(Cc2ccc(O)c(Cl)c2)CC1,6.01 µM (active),23 µM (active),23 µM (active)
Cc1cc2sc(NC(=O)Cc3ccccc3)nc2cc1Cl,inactive,inactive,inactive
CCOc1ccc(CCNC(=O)c2cc3sc(Cl)cc3n2C)cc1OCC,2.39 µM (active),inactive,inactive
Cn1nc(-c2ccc(C(F)(F)F)cc2)nc2c(=O)n(C)c(=O)nc1-2,inactive,2.58 µM (active),2.3 µM (active)
CN(C)C(=O)C(=O)c1cn(C)c2cc(Cl)c(C(=O)N3CCC(Cc4ccc(F)cc4)CC3)cc12,inactive,23 µM (active),23 µM (active)
CCOc1nc(NC(=O)Cc2cc(OC)ccc2OC)cc(N)c1C#N,0.301 µM (active),inactive,inactive
C[C@@H](Nc1ncnc2[nH]c(-c3ccc(O)cc3)cc12)c1ccccc1,1.2 µM (active),5.78 µM (active) and 11.8 µM (active),5.78 µM (active) and 10.5 µM (active)
CC(C)OC(=O)N1CCC(Oc2ncnc3c2cnn3-c2ccc(S(C)(=O)=O)cc2F)CC1,3.79 µM (active),inactive,inactive
COc1ccc(Cl)c(Nc2ncnc3cc(OCC4CCN(C)CC4)c(OC)cc23)c1,inactive,13.2 µM (active),13.2 µM (active)
CC(C)(C[C@@](O)(Cc1cc2ccncc2[nH]1)C(F)(F)F)c1cc(F)ccc1O,0.301 µM (active),10.3 µM (active),0.163 µM (active)
COc1cc2c(cc1OC)CN(C(=O)/C=C/c1c(-c3ccccc3)n(C)c3ncccc13)CC2,0.268 µM (active),8.17 µM (active),11.5 µM (active)
